Assay in all cases: qHTS profiling for inhibitors of Plasmodium falciparum proliferation (AID 504749); also: nearly all actives have a fitted effect of over 60% in size
Details in all cases: P. falciparum in erythrocytes, SYBR Green DNA, 72 h; series mostly up to 28.7 µM
(In general: Quantitative high-throughput screening tests each substance at several concentrations.)

One test relates to GB4. Summed up: (§1)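 Three-day growth assay of blood-stage parasites in erythrocytes (0.3% parasitemia, 2.5% hematocrit) at 37 C, 5% CO2, quantified by SYBR Green DNA staining after overnight detergent lysis.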
The test system of a further test is ICS. The method, boiled down:
as §1

Another test has as its system N140. Summed up:
as §1

The test system of the next test is P93_24. Summed up: as §1
For another test, the system named is P94_40. The method, boiled down:
as §1

The subject of the next test is PAD. The method, boiled down: as §1
The test system of a further test is FAB9. Summed up:
as §1

A further test deals with JCK. The method, boiled down: as §1
Another test concerns HB3. The method, boiled down: as §1
The test system of a further test is PC15. Summed up:
as §1

Records with an inconclusive call do not appear. The source made the active and inactive calls. Calls follow the shape of the dose curve; as a rule, active = well fitted inhibition curve with a large enough effect; inconclusive = small, poorly fitted or top-dose-only effect; inactive = flat fitted curve, though single readings scatter.
Potency is read from the fitted curve at half-maximal effect.

For `Cc1ccc(NC(=O)c2ccc(CN3CCN(C)CC3)cc2)cc1Nc1nccc(-c2cccnc2)n1`, the Potency in the test on GB4 is 15.1 µM (active); with ICS, 11.2 µM (active); in the test with N140, 8.91 µM (active); with P93_24, 10 µM (active); in the test with P94_40, 11.2 µM (active); in the test with PAD it was 10 µM (active).
For the compound `CCCCC(CC)COC(=O)C(C#N)=C(c1ccccc1)c1ccccc1` (stereo not given), the Potency entry with FAB9, in the test with JCK, in the test with N140 and in the test with PAD was “inactive” each time.
For the compound `O=C1CCc2ccc(OCCCCN3CCN(c4cccc(Cl)c4Cl)CC3)cc2N1`, the Potency entry in the test on FAB9, in the test with GB4 and with JCK was “inactive” in each case. The Potency with ICS is 11.2 µM (active); in the test on P93_24 it was 10 µM (active).
As to `COC1=C(OC)C(=O)C(CCCCCCCCCCO)=C(C)C1=O`, the Potency entry in the test on FAB9, in the test with HB3, in the test on ICS, with JCK, with N140 and in the test with P93_24 was “inactive” each time. The Potency result in the test on PAD and in the test with PC15 was “inactive” throughout.
On to `O=C(O)CCNC(=O)c1ccc(N=Nc2ccc(O)c(C(=O)O)c2)cc1`, for which the Potency result with FAB9, in the test on GB4, with ICS, in the test on JCK, in the test on N140 and with P93_24 was “inactive” in each case. The Potency result in the test on P94_40, with PAD and in the test with PC15 was “inactive” throughout.
As for `COC(=O)C1=C(C)NC(C)=C(C(=O)OCCCN2CCC(c3ccccc3)(c3ccccc3)CC2)C1c1cccc([N+](=O)[O-])c1` (stereo not given), the Potency was 1.9 µM (active) in the test with GB4; 8.91 µM (active) with HB3; 1.41 µM (active) with ICS; 5.01 µM (active) in the test on N140; 3.98 µM (active) in the test with P93_24; 4.47 µM (active) in the test on P94_40. Besides, the results for the Potency in the test with PAD and in the test on PC15 were 10 µM (active) and 11.2 µM (active), respectively.
Take `N=C(N)c1ccc2cc(OC(=O)c3ccc(N=C(N)N)cc3)ccc2c1`: the values for the Potency in the test on GB4 and with ICS were 5.36 µM (active) and 7.08 µM (active), respectively. The Potency result in the test on JCK and in the test with PAD was “inactive” each time.
Take `O=C1c2ccccc2-c2n[nH]c3cccc1c23`: the Potency entry in the test with FAB9, in the test on HB3, in the test on JCK, in the test with N140, in the test on P93_24 and in the test with P94_40 was “inactive” in each case. For the same compound, the Potency result with PAD and with PC15 was “inactive” each time.
Regarding `CN(c1nccc(=O)[nH]1)C1CCN(c2nc3ccccc3n2Cc2ccc(F)cc2)CC1`, the Potency entry in the test with FAB9, with HB3, with JCK, with P93_24 and in the test on PAD was “inactive” each time. Besides, in the test on ICS, the Potency was 10 µM (active).
On to `Cc1cc(=O)oc2cc(O)ccc12`, for which the Potency entry with FAB9, in the test on GB4, in the test on P93_24, in the test with P94_40 and in the test with PAD was “inactive” each time. Besides, the figures for the Potency in the test on JCK and in the test with PC15 were 2 µM (active) and 1.12 µM (active), respectively.
For the compound `Cc1cc(C2CCCCC2)n(O)c(=O)c1`, the Potency in the test with FAB9 was 3.55 µM (active); in the test on GB4 it was 6.42 µM (active); in the test with ICS, 3.55 µM (active); in the test with P93_24, 3.16 µM (active); with PC15 it was 3.16 µM (active).
With `O=c1oc2cc(O)ccc2s1`, the Potency result in the test on FAB9, with HB3, in the test with JCK, with N140, in the test with P93_24 and in the test on P94_40 was “inactive” each time. Further, the Potency result with PAD and in the test with PC15 was “inactive” in each case.
As to `CCN(CCO)CCCC(C)Nc1ccnc2cc(Cl)ccc12` (stereo not given), the Potency in the test on FAB9 was 1.41 µM (active); with HB3, 1 µM (active). The Potency entry in the test on ICS, in the test on JCK, in the test with N140, in the test on P93_24, with P94_40 and in the test with PAD was “inactive” in each case.
For the compound `Cc1nc(Nc2ncc(C(=O)Nc3c(C)cccc3Cl)s2)cc(N2CCN(CCO)CC2)n1`, the Potency entry in the test with FAB9 and in the test with JCK was “inactive” in each case. Moreover, the Potency is 15.1 µM (active) in the test with GB4, 7.08 µM (active) in the test on ICS and 14.1 µM (active) with N140.
For `NNc1nncc2ccccc12`, the Potency was 3.98 µM (active) with HB3, 1.41 µM (active) in the test on ICS, 3.98 µM (active) in the test on P93_24 and 3.55 µM (active) in the test with P94_40.
`Cc1cc2c(s1)Nc1ccccc1N=C2N1CCN(C)CC1`: the Potency result in the test with FAB9, in the test with HB3, with ICS, with JCK, in the test on N140 and in the test on P93_24 was “inactive” each time. For the same compound, the Potency entry with P94_40, in the test with PAD and with PC15 was “inactive” in each case.
In the case of `O=C(O)c1cn(-c2ccc(F)cc2)c2cc(N3CCNCC3)c(F)cc2c1=O`, the Potency entry with FAB9, in the test with HB3, with JCK, with N140, in the test on PAD and in the test on PC15 was “inactive” throughout.
Consider `Nc1nc(Cl)nc2c1ncn2[C@H]1C[C@H](O)[C@@H](CO)O1`, for which the Potency entry in the test with FAB9, in the test on HB3, in the test with ICS, with JCK, with N140 and in the test on P93_24 was “inactive” in each case. Besides, the Potency entry in the test on P94_40, in the test with PAD and with PC15 was “inactive” in each case.
As for `Cc1c(C(=O)NN2CCCCC2)nn(-c2ccc(Cl)cc2Cl)c1-c1ccc(Cl)cc1`, the Potency with ICS is 11.2 µM (active); in the test with N140 it was 8.91 µM (active); in the test on P93_24, 10 µM (active); in the test with P94_40, 11.2 µM (active). Moreover, the Potency result with JCK was “inactive”.
Take `C=C(c1ccc(C(=O)O)cc1)c1cc2c(cc1C)C(C)(C)CCC2(C)C`: the Potency result in the test on FAB9, in the test on GB4, with JCK, with N140, in the test with P93_24 and in the test on P94_40 was “inactive” each time. In addition, the Potency result with PAD and in the test with PC15 was “inactive” in each case. Besides, the Potency with ICS is 8.91 µM (active).
Regarding `CC1=C(C)C(=O)C(C(CCCCCC(=O)O)c2ccccc2)=C(C)C1=O` (stereo not given), the Potency entry in the test with FAB9, in the test with HB3, in the test on ICS, in the test with JCK, in the test on P93_24 and in the test on P94_40 was “inactive” in each case. Further, the Potency result in the test with PAD and in the test on PC15 was “inactive” each time.
For the compound `CN1CCC(=C2c3ccccc3CCc3sccc32)CC1`, the Potency result in the test on FAB9 is “inactive”. Further, the Potency was 6.01 µM (active) with GB4 and 8.91 µM (active) with ICS.
As for `CCCCCCCCOc1ccccc1C(=O)Nc1ccc(C(=O)OCC[N+](C)(CC)CC)cc1`, in the test with FAB9, the Potency entry is “inactive”. Besides, the figures for the Potency in the test with GB4, with ICS and with P93_24 were 12 µM (active), 8.91 µM (active) and 12.6 µM (active), respectively.
Regarding `CCCCN(CCCC)CCC(O)c1cc2c(Cl)cc(Cl)cc2c2cc(C(F)(F)F)ccc12` (stereo not given), the Potency with FAB9 is 0.0112 µM (active); in the test with HB3, 0.0063 µM (active); with ICS, 0.0006 µM (active); with JCK, 10 µM (active); in the test with N140 it was 0.0032 µM (active); in the test on P93_24, 0.0056 µM (active). The Potency in the test on P94_40 is 0.0032 µM (active); in the test with PAD, 0.0045 µM (active); with PC15, 0.0089 µM (active).
In the case of `CC[C@]1(O)C[C@H]2CN(CCc3c([nH]c4ccccc34)[C@@](C(=O)OC)(c3cc4c(cc3OC)N(C=O)[C@H]3[C@@](O)(C(=O)OC)[C@H](OC(C)=O)[C@]5(CC)C=CCN6CC[C@]43[C@@H]65)C2)C1`, the Potency in the test on HB3 is 0.447 µM (active); with ICS it was 0.1 µM (active); in the test with N140, 3.55 µM (active); with P94_40, 3.16 µM (active). The Potency result in the test on PC15 was “inactive”.
For `CCC[C@@H]1C[C@@H](C(=O)N[C@@H]([C@H]2O[C@H](SC)[C@H](O)[C@@H](O)[C@H]2O)[C@@H](C)O)N(C)C1`, the Potency result with FAB9, in the test with JCK, in the test on PAD and in the test on PC15 was “inactive” each time.
Consider `O=C(OC1C[C@H]2CC[C@@H](C1)[N+]21CCCC1)C(O)(c1ccccc1)c1ccccc1` (stereo not given in full), for which the Potency in the test with GB4 is 4.26 µM (active); in the test with P93_24, 2.24 µM (active); in the test on P94_40 it was 4.47 µM (active). In addition, the Potency entry in the test on JCK and with PC15 was “inactive” each time.
For `Clc1ccc(C(Cn2ccnc2)OCc2ccsc2Cl)c(Cl)c1` (stereo not given), the Potency was 1.69 µM (active) in the test with GB4; 3.16 µM (active) in the test on HB3; 1 µM (active) with ICS; 5.01 µM (active) with JCK; 2.82 µM (active) in the test on N140; 2.24 µM (active) in the test with P93_24. The Potency with P94_40 is 4.47 µM (active); in the test on PAD it was 1 µM (active); in the test on PC15, 4.47 µM (active).

These data come from PubChem BioAssay (NCATS).
